From PubChem
IEC-6 tox-1 = counter-screen for KLF5 inhibitors: cytotoxicity in IEC-6 cells; AID 1825; 290,000 tested, 0.78% active; inhibition, % at 5 µM; IEC-6 cytotoxicity, luminescence viability;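 further: 0% = plate median of test compound wells and 100% = cytotoxic reference compound wells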
APP transl inh = APP translation inhibition; SH-SY5Y APP 5'UTR-luciferase reporter, luminescence; inhibition, % at 2 µM; 190,000 tested, 0.82% active; AID 1285;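 active means inhibition above a set limit, derived from the sample mean plus 3 SD, cut at about 45% in these data; inconclusive means one replicate passes the limit while the other fails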
KLF5 inh = suppresses KLF5 promoter-driven expression; AID 1700; DLD-1 KLF5 promoter-luciferase reporter, luminescence; inhibition, % at 5 µM; 290,000 tested, 0.23% active;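 active means inhibition above a per-plate limit of that plate's mean compound inhibition plus 3 SD, cut at about 60% in these data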;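 further: 0% = DMSO wells and 100% = LY294002 at 200 µM; higher means less KLF5 promoter-driven luciferase light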
BaF3 tox = parental Ba/F3 viability inhibition as JAK2V617F counter-screen; CellTiter-Glo ATP luminescence; inhibition, % at 5.6 µM; 220,000 tested, 1.1% active; AID 1486;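 active means inhibition above a per-campaign cutoff, the mean inhibition of all tested compounds plus 3 SD, cut at about 27% in these data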;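 further: 0% = DMSO wells and 100% = JAK Inhibitor I control wells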
Ba/F3 V617F tox = reduce viability of Ba/F3 cells dependent on JAK2V617F; Ba/F3 EpoR-JAK2V617F viability, ATP luminescence; inhibition, % at 5.6 µM; 220,000 tested, 1.1% active; AID 1446;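 active means inhibition above the campaign mean plus 3 SD over all tested compounds, cut at about 24% in these data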;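 further: cytokine-independent growth of Ba/F3 cells driven by EpoR plus mutant JAK2; 0% = DMSO-treated cells and 100% = JAK inhibitor I control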
aSyn 5UTR inh = 5' untranslated region of α-synuclein, MLPCN primary screen; inhibition, % (tested at 7.5 µM); alpha-synuclein 5'UTR reporter, inhibitor activity; AID 1813; 300,000 tested, 0.82% active; in the data active means inhibition above about 60%; inconclusive means no clear call, values can overlap the other calls;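 further: H4 neuroglioblastoma cells stably carrying SNCA 5'UTR luciferase fusion; 0% = DMSO wells and 100% = positive control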
KLF5 confirm = confirmation of KLF5 inhibitors | DLD-1 KLF5 promoter firefly luciferase reporter, luminescence | 610 tested, 79% active | AID 1834 | shares compounds with KLF5 inh | inhibition, % at 4 µM;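 active means inhibition above a set limit taken from the earlier primary screen, cut at about 63% in these data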;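 further: 0% = DMSO wells and 100% = LY294002 at 200 µM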
IEC-6 tox-2 = rat IEC-6 cytotoxicity, KLF5 inhibitor counter-screen. IEC-6 rat intestinal cells, viability luminescence. shares compounds with KLF5 inh. inhibition, % at 4 µM. AID 1905. 610 tested, 56% active; in the data active means inhibition above about 23%;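 further: cells exposed to compounds for 48 hours before viability read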
IEC-6 cytotox cf = confirmation of cytotoxic compounds in rat IEC-6 intestinal epithelial cells | IEC-6 rat intestinal epithelial viability, luminescence | AID 1907 | inhibition, % at 5 µM | 1,900 tested, 63% active | shares compounds with IEC-6 tox-1;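 further: 0% = vehicle and 100% = reference cytotoxic drug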
Starred values were filed as active, the others as inactive; ? = inconclusive; nt = no result shown. A selection: hits, their analogues and other compounds. The true share with any hit is near 2.2%. Unless noted, no stated cut-off is given here; in the data, active means inhibition above about 22%; inactive means the rest.

SMILES	IEC-6 tox-1	APP transl inh	KLF5 inh	BaF3 tox	Ba/F3 V617F tox	aSyn 5UTR inh	KLF5 confirm	IEC-6 tox-2	IEC-6 cytotox cf
CCOCCCNC(=S)N1CCN(Cc2ccc3c(c2)OCO3)CC1	-3	10	-46	7	2	-10	nt	nt	nt
c1ccc2c(c1)ccc1ncccc12	0	18	2	7	-1	18	nt	nt	nt
COc1ccc(NS(=O)(=O)c2cc(C)ccc2NC(=O)c2cc(C)oc2C)cc1	82*	95*	62*	79*	75*	103*	81*	62*	62*
CC(=O)N1c2ccc(S(=O)(=O)N3CCC(C(=O)Nc4ncccc4C)CC3)cc2CC1C (stereo unspecified)	-4	nt	-21	nt	nt	-18	nt	nt	nt
Cc1ccc(O)c(C(=O)c2cnc3c(c2)CN(C)C(=O)N3)c1	3	-4	23	2	-4	-34	nt	nt	nt
O=C(Nc1nc2ccccc2[nH]1)c1ccccc1F	43*	1	76*	46*	50*	108*	75*	46*	57*
N#C/C(=C\c1cn(Cc2ccc(F)cc2)c2ccccc12)C(=O)NCc1ccco1	5	-5	20	5	-1	39	nt	nt	nt
CCCC(=O)NC(c1ccc(C(C)C)cc1)c1ccc2cccnc2c1O (stereo unspecified)	24*	nt	69*	nt	nt	83*	84*	71*	73*
O=C(NC(C(=O)N/N=C/c1cccnc1)c1n[nH]c(=O)c2ccccc12)c1ccccc1 (stereo unspecified)	3	nt	5	2	-4	6	nt	nt	nt
CC(C)(C)c1ccc(/C=N/Nc2ccc(C(=O)O)cc2)cc1	24*	-55	66*	1	6	13	94*	34*	nt
Cc1cc(C)cc(N(CCC#N)C(=O)COC(=O)C2CCN(c3ccc(C(F)(F)F)cn3)CC2)c1	nt	nt	nt	nt	nt	6	nt	nt	nt
N#CC1=C2SCC(O)(c3ccccc3)N2C(=O)CC1c1cccs1 (stereo unspecified)	82*	91*	72*	75*	74*	nt	74*	62*	56*
CC(C)C(=O)NC(=S)Nc1c(Cl)ccc2nsnc12	-4	nt	-11	-3	-2	17	nt	nt	nt
COc1ccc(/C=C/C(=O)c2cc(F)ccc2OC(=O)c2ccccc2OC)cc1OC	52*	89*	70*	10	3	68*	84*	40*	41*
CN1/C(=C/C=C(/C#N)C(N)=O)C(C)(C)c2ccccc21	47*	68*	69*	62*	78*	-146	60	36*	44*
CCCCCCCCCC[n+]1cccc2c3ccccc3ccc21	52*	24	96*	92*	101*	-37	65*	38*	36*
COC(=O)Nc1nc(-c2ccccc2)c(C(=O)c2ccc(Cl)cc2)s1	56*	9	62*	6	0	94*	85*	67*	58*
O=C1C2C3C=CC(CC3)C2C(=O)N1c1ccc2c(c1)OCO2 (stereo unspecified)	-3	11	3	2	0	0	nt	nt	nt
CC(=O)Oc1ccc2oc(=O)c3c(c2c1)CCCN3C(=O)CN1CCN(c2ncccn2)CC1	-3	9	-3	5	-2	1	nt	nt	nt
COc1cc(C(C[N+](=O)[O-])c2c(N)n(C)c(=O)n(C)c2=O)ccc1O (stereo unspecified)	-1	-2	-15	3	-1	-15	nt	nt	nt
O=C(c1cccc(C(F)(F)F)c1)C1CCCN(C(=O)CN2CCOC2=O)C1 (stereo unspecified)	-3	nt	-16	nt	nt	-19	nt	nt	nt
COc1ccc(C(=O)NNC(=O)CCn2nnc(-c3ccc(Cl)cc3)n2)cc1OC	3	-3	12	5	-1	-12	nt	nt	nt
COc1cc(-c2nnc3n2N=C(c2ccccc2)CS3)cc(OC)c1OC	77*	94*	79*	81*	74*	63*	73*	69*	67*
CC(=O)NC(c1ccc(C(C)C)cc1)c1ccc2cccnc2c1O (stereo unspecified)	70*	nt	81*	nt	nt	67*	82*	83*	83*
C=CCOC(=O)c1[nH]c2c(c1C)C(=O)CC(c1ccco1)C2 (stereo unspecified)	89*	96*	90*	84*	82*	69*	84*	60*	56*
SMILES	IEC-6 tox-1	APP transl inh	KLF5 inh	BaF3 tox	Ba/F3 V617F tox	aSyn 5UTR inh	KLF5 confirm	IEC-6 tox-2	IEC-6 cytotox cf
COc1ccc2[nH]c(C(=O)N/N=C/c3ccccc3OC)cc2c1	5	nt	29	nt	nt	-119	nt	nt	nt
COc1ccc(N2CCc3c(C)nc4c(OC)cc(OC)cc4c32)cc1	8	-9	-43	6	5	7	nt	nt	nt
Cc1ccc(/C=C2\SC(=S)N(CCCC(=O)NC3CCCC3)C2=O)cc1	3	nt	65*	nt	nt	98*	4	5	nt
Cc1ccc(S(=O)(=O)Cc2ccc(C(=O)N3CCN(c4cccc(C)c4C)CC3)o2)cc1	77*	nt	64*	nt	nt	88*	68*	57*	56*
O=C(COc1ccccc1[N+](=O)[O-])Nc1ccc2c(c1)OCO2	3	-106	-71	0	-3	-133	nt	nt	nt
COc1ccc(/C=C2\SC(=S)N(CCCC(=O)Nc3ccc(C(=O)O)cc3)C2=O)cc1OC	-6	nt	-12	nt	nt	19	nt	nt	nt
Cc1cc(C(=O)Cn2ncc(Cl)c(Cl)c2=O)c(C)n1CC(F)(F)F	100*	75*	82*	79*	44*	-49	-1	19	19
COc1cc2c(c(OC)c1OC)-c1ccc(N(C)CC(OC)OC)c(=O)cc1[C@@H](NC(C)=O)CC2	92*	nt	86*	nt	nt	84*	86*	61*	66*
O=[N+]([O-])c1ccc(O)c(/C=N/Nc2ccc(Cl)nn2)c1	-9	7	67*	9	0	100*	76*	38*	nt
CCOC(=O)C(C)Oc1cccc2c(=O)n(CC(=O)Nc3ccc4c(c3)OCCO4)ccc12 (stereo unspecified)	-2	15	0	3	-2	15	nt	nt	nt
COc1ccc2c(c1)c(=O)c(C(=O)O)c(-c1ccc3c(c1)OCO3)n2C	-4	10	-14	3	1	-8	nt	nt	nt
CC(C)Oc1ccccc1C1CC(=O)Nc2cc3c(cc21)OCCO3 (stereo unspecified)	88*	95*	80*	78*	74*	73*	98*	90*	56*
CC(=O)NC(c1ccccc1)c1cc([N+](=O)[O-])c2cccnc2c1O (stereo unspecified)	-6	-21	-20	10	3	-18	nt	nt	nt
OCCN1CCN(Cc2cc(Cl)c3cccnc3c2O)CC1	-3	0	-15	0	-5	20	nt	nt	nt
CCOC(=O)c1[nH]c2c(c1C)C(=O)CC(c1ccco1)C2 (stereo unspecified)	89*	96*	83*	88*	87*	73*	90*	66*	63*
COc1cc(CN(C)Cc2cc(=O)oc3cc(C)c(Cl)cc23)ccc1OC(F)F	1	nt	-28	nt	nt	23	nt	nt	nt
